Experimental findings from PubChem BioAssay (EPA / NIEHS) are described below.

Records with an inconclusive call do not appear. Activity calls are given as the source filed them. How the source made its calls, unless noted: active means hit-call score of the fitted dose curve at least 0.9, where 1 is the maximum; inactive means score below 0.9.

Read-out in assay [1]: Intercellular Adhesion Molecule 1 (ICAM1), ICAM1 (gene 3383)
Description: BSK_3C_ICAM1: BioMAP Diversity Plus: 3C Assay for Intercellular Adhesion Molecule 1 (ICAM1) Biomarker Activity (AID 2283003). Conditions: primary human endothelial cells (HUVEC); actives raise or lower the signal. In a few lines: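 Primary human umbilical vein endothelial cells in the BioMAP 3C system were exposed to chemicals for 24 h, then ICAM-1 was quantified by ELISA. Activity was fitted bidirectionally against the DMSO negative control baseline.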

A short description of assay [2]: BSK_3C_Proliferation: Cell Proliferation Assessment in the BioMAP Diversity Plus: 3C Assay (AID 2283006).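 On AC50: potency may reflect either rise or fall in cell number versus DMSO.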 Conditions: primary human endothelial cells (HUVEC). In a few lines: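 Human umbilical vein endothelial cells were grown sub-confluent and exposed to chemical for 48 h, then fixed with 10% TCA and stained with 0.1% sulforhodamine B; absorbance at 560 nm gave relative cell number, fitted bidirectionally against DMSO baseline.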

The target of assay [3] is Peroxisome proliferator-activated receptor gamma (Homo sapiens) (UniProt P37231). Kind of assay: ATG_PPARg_TRANS: Attagene TRANS-FACTORIAL HepG2 Assay for human Peroxisome Proliferator-activated Receptor-gamma (PPARg) (AID 2283007; active means hit-call score of the fitted dose curve at least 0.9, where 1 is the maximum). In a few lines: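 Read-out: reporter mRNA induction, detected by fluorescence after RT-PCR and capillary electrophoresis. Transiently transfected human HepG2 liver cells carrying a chimeric NR-Gal4 construct were dosed for 24 h; activity was fitted upward relative to DMSO.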
Chain of Peroxisome proliferator-activated receptor gamma (Homo sapiens) (P37231 whole entry, looked up, the tested form may be a part): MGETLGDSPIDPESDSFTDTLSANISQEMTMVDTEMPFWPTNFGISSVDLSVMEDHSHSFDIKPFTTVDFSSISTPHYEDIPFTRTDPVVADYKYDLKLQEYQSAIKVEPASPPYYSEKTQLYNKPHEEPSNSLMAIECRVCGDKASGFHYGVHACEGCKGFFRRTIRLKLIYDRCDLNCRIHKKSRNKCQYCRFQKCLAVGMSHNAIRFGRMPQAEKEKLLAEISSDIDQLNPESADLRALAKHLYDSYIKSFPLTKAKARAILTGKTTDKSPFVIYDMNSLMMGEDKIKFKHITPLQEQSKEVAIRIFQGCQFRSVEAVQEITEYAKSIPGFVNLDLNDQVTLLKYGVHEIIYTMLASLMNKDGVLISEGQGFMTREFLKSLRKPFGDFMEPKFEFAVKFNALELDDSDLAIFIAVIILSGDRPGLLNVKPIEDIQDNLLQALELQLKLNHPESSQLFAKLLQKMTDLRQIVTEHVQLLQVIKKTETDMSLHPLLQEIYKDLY

For assay [4], the target named is Nuclear receptor subfamily 1 group I member 2 (Homo sapiens) (UniProt O75469). Kind of assay: ATG_PXR_TRANS: Attagene TRANS-FACTORIAL HepG2 Assay for human Pregnane X Receptor (PXR) (AID 2283008; active means hit-call score of the fitted dose curve at least 0.9, where 1 is the maximum). In a few lines:
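HepG2 cells transiently transfected with GAL4-UAS reporter units and PXR-Gal4 chimera, exposed 24 h. Reporter mRNA quantified by RT-PCR, fluorescent labelling, HpaI digestion and capillary electrophoresis; gain of signal vs DMSO.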

Assay [5] deals with Retinoic acid receptor RXR-alpha (Homo sapiens) (UniProt P19793). Kind of assay: ATG_RXRa_TRANS: Attagene TRANS-FACTORIAL HepG2 Assay for human Retinoid X Receptor alpha (RXRa) (AID 2283012; active means hit-call score of the fitted dose curve at least 0.9, where 1 is the maximum). The method in brief:
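HepG2 cells transiently transfected with multiplexed GAL4-UAS reporter units and chimeric NR-GAL4 fusions, dosed 24 h. Reporter mRNA measured by RT-PCR, FAM labelling, HpaI digestion and capillary electrophoresis; gain-of-signal fitted relative to DMSO baseline.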

In assay [6] the target is human Retinoid X Receptor beta (RXRb), RXRB (gene 6257) (UniProt P28702). Kind of assay: ATG_RXRb_TRANS: Attagene TRANS-FACTORIAL HepG2 Assay for human Retinoid X Receptor beta (RXRb) (AID 2283013; active means hit-call score of the fitted dose curve at least 0.9, where 1 is the maximum). The method in brief: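 HepG2 cells transiently transfected with multiplexed reporter units driven by GAL4-UAS and exogenous chimeric NR-Gal4 proteins; treated 24 h. Reporter mRNA measured by RT-PCR, 6-FAM labelling and capillary electrophoresis; gain-of-signal fitted versus DMSO baseline.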
Chain of human Retinoid X Receptor beta (RXRb), RXRB (gene 6257) (P28702 whole entry, looked up, the tested form may be a part): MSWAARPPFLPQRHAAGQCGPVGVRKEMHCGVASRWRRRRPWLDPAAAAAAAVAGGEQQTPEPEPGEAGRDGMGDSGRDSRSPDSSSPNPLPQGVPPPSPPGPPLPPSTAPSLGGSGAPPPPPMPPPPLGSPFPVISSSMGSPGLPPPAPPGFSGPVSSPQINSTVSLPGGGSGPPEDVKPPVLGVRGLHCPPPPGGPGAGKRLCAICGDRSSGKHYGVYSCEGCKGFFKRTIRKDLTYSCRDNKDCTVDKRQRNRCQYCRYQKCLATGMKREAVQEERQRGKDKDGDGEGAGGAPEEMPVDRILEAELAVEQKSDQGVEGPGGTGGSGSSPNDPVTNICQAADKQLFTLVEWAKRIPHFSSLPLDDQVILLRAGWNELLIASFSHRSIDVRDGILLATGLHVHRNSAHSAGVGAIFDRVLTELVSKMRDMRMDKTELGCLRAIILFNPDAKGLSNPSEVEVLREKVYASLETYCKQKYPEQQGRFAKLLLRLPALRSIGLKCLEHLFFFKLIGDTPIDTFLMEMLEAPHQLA

In assay [7] the target is human Thyroid Receptor alpha (THRa1), THRA (gene 7067) (UniProt P10827). Description: ATG_THRa1_TRANS: Attagene TRANS-FACTORIAL HepG2 Assay for human Thyroid Receptor alpha (THRa1) (AID 2283014; active means hit-call score of the fitted dose curve at least 0.9, where 1 is the maximum). The method in brief: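 Transcripts from GAL4-UAS-driven reporters, measured after 24 h compound exposure by RT-PCR plus capillary electrophoresis of 6-FAM-labeled fragments, were fitted for gain of signal relative to DMSO. Cells: transiently transfected HepG2 expressing NR-Gal4 chimeras.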
Chain of human Thyroid Receptor alpha (THRa1), THRA (gene 7067) (P10827 whole entry, looked up, the tested form may be a part): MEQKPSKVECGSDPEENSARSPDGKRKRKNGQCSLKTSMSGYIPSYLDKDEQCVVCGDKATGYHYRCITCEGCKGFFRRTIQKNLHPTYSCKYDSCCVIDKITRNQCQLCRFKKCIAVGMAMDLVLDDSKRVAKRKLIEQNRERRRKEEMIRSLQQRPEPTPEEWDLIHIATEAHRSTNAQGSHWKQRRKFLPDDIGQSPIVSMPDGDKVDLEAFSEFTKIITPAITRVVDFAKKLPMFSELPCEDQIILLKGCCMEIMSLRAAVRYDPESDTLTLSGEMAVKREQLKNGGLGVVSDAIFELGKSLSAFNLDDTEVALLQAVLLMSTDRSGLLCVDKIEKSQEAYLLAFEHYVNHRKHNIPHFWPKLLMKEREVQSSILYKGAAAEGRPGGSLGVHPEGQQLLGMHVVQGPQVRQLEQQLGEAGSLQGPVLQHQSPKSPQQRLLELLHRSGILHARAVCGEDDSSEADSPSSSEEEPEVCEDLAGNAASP

Read-out in assay [8]: E-selectin (Homo sapiens) (UniProt P16581)
Kind of assay: BSK_3C_Eselectin: BioMAP Diversity Plus: 3C Assay for Eselectin Biomarker Activity (AID 2283015).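 On outcome: cell surface E-selectin protein quantified by ELISA 24 h after dosing.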 The settings on record: primary human endothelial cells (HUVEC); actives raise or lower the signal. The method in brief: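 E-selectin ELISA readout, fitted bidirectionally relative to DMSO, taken 24 h post-dosing in HUVEC cultures of the 3C system. Overt cytotoxicity tracked with sulforhodamine B staining of parallel wells.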

Read-out in assay [9]: Interleukin-1 alpha (IL1a), IL1A (gene 3552)
Description: BSK_BE3C_IL1a: BioMAP Diversity Plus: BE3C Assay for Interleukin-1 alpha (IL1a) Biomarker Activity (AID 2283016). Conditions: primary human bronchial epithelial cells; actives raise or lower the signal. The method in brief: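 Human primary bronchial epithelial cells (BE3C system) were dosed with compound and IL-1a measured by ELISA 24 h later. Activity was fitted bidirectionally against DMSO baseline; cytotoxicity was tracked in parallel cultures by SRB total-protein staining.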

Read-out in assay [10]: Monocyte Chemoattractant Protein-1 (MCP1), CCL2 (gene 6347)
Description: BSK_4H_MCP1: BioMAP Diversity Plus: 4H Assay for Monocyte Chemoattractant Protein-1 (MCP1) Biomarker Activity (AID 2283018). The settings on record: primary human endothelial cells (HUVEC); actives raise or lower the signal. The method in brief:
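Human umbilical vein endothelial cells (4H system) dosed with chemical; MCP-1 measured by ELISA 24 h after dosing. Bidirectional curve fitting against DMSO negative control as baseline; parallel SRB total-protein staining tracks overt cytotoxicity.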

Read-out in assay [11]: Human Leukocyte Antigen - DR isotype (HLADR), HLA-DRA (gene 3122)
Kind of assay: BSK_3C_HLADR: BioMAP Diversity Plus: 3C Assay for Human Leukocyte Antigen - DR isotype (HLADR) Biomarker Activity (AID 2283019).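 On outcome: ELISA of cell-surface HLA-DR on HUVEC 24 h after dosing.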 Conditions: primary human endothelial cells (HUVEC); actives raise or lower the signal. The method in brief:
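Bidirectional fitting against DMSO was applied to the HLA-DR ELISA signal from human umbilical vein endothelial cells, 24 h post-dose. Cytotoxicity came from parallel SRB total-protein staining; 3C proliferation was counted by SRB at 48 h.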

Read-out in assay [12]: Interleukin-8 (IL8), CXCL8 (gene 3576)
Kind of assay: BSK_3C_IL8: BioMAP Diversity Plus: 3C Assay for Interleukin-8 (IL8) Biomarker Activity (AID 2283020). Conditions: primary human endothelial cells (HUVEC); actives raise or lower the signal. The method in brief: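 Primary human umbilical vein endothelial cells (3C system) were exposed to test chemical for 24 h, then IL-8 was quantified by ELISA. Responses were fitted bidirectionally against DMSO vehicle as baseline.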

Read-out in assay [13]: Monokine induced gamma interferon (MIG), CXCL9 (gene 4283)
Description: BSK_3C_MIG: BioMAP Diversity Plus: 3C Assay for Monokine induced gamma interferon (MIG) Biomarker Activity (AID 2283021). Conditions: primary human endothelial cells (HUVEC); actives raise or lower the signal. In a few lines: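 Primary human umbilical vein endothelial cells in the 3C system were exposed to chemical for 24 h, after which MIG was quantified by ELISA. Activity was fitted bidirectionally against DMSO as negative control and baseline.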

For assay [14], the target named is human Vitamin D Receptor (VDR), VDR (gene 7421) (UniProt P11473). Description: ATG_VDR_TRANS: Attagene TRANS-FACTORIAL HepG2 Assay for human Vitamin D Receptor (VDR) (AID 2283022; active means hit-call score of the fitted dose curve at least 0.9, where 1 is the maximum). The method in brief: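 Transactivation by an exogenous VDR-Gal4 chimera in transiently transfected HepG2 cells was measured as reporter transcript level 24 hours after chemical treatment. RT-PCR products were analysed by capillary electrophoresis and fitted in the positive direction relative to DMSO.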
Chain of human Vitamin D Receptor (VDR), VDR (gene 7421) (P11473 whole entry, looked up, the tested form may be a part): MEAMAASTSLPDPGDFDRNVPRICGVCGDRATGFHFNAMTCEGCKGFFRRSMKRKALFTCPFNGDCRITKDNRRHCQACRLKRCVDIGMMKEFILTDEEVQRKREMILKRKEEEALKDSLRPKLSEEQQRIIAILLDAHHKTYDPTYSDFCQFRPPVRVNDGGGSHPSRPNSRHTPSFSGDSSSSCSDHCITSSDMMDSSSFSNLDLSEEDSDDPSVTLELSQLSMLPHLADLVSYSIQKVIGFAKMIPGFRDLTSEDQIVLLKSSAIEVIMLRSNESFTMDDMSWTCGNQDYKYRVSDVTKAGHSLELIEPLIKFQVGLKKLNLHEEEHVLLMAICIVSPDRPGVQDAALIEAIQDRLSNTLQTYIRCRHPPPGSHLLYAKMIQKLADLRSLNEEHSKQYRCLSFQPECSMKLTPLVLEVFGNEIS

Read-out in assay [15]: Monocyte Chemoattractant Protein-1 (MCP1), CCL2 (gene 6347)
Kind of assay: BSK_3C_MCP1: BioMAP Diversity Plus: 3C Assay for Monocyte Chemoattractant Protein-1 (MCP1) Biomarker Activity (AID 2283017). The settings on record: primary human endothelial cells (HUVEC); actives raise or lower the signal. In a few lines: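 MCP-1 was measured by ELISA 24 h after dosing in primary HUVEC 3C cultures and fitted in both directions relative to DMSO; cytotoxicity was checked by SRB total-protein staining in parallel wells.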

Assay [16] has as its target human Retinoic Acid Receptor gamma (RARg), RARG (gene 5916) (UniProt P13631). Kind of assay: ATG_RARg_TRANS: Attagene TRANS-FACTORIAL HepG2 Assay for human Retinoic Acid Receptor gamma (RARg) (AID 2283009; active means hit-call score of the fitted dose curve at least 0.9, where 1 is the maximum). In a few lines: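 HepG2 cells transiently transfected with multiplexed reporter units expressing chimeric RARg-GAL4 and GAL4-UAS-driven reporters; 24 h compound exposure. Reporter mRNA quantified by RT-PCR with fluorescent labelling and capillary electrophoresis; gain-of-signal fitted relative to DMSO baseline.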

The target in assay [17] is human RAR-related Orphan Receptor beta (RORb), RORB (gene 6096) (UniProt Q92753). Description: ATG_RORb_TRANS: Attagene TRANS-FACTORIAL HepG2 Assay for human RAR-related Orphan Receptor beta (RORb) (AID 2283010; active means hit-call score of the fitted dose curve at least 0.9, where 1 is the maximum). In a few lines:
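HepG2 cells were transiently transfected with multiplexed GAL4-UAS reporter units expressing chimeric nuclear receptor–GAL4 proteins, then dosed for 24 h. Reporter mRNA was quantified by RT-PCR with fluorescent labelling and capillary electrophoresis; gain of signal was fitted relative to DMSO.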

For assay [18], the target named is human RAR-related Orphan Receptor gamma (RORg), RORC (gene 6097) (UniProt P51449). Description: ATG_RORg_TRANS: Attagene TRANS-FACTORIAL HepG2 Assay for human RAR-related Orphan Receptor gamma (RORg) (AID 2283011; active means hit-call score of the fitted dose curve at least 0.9, where 1 is the maximum). In a few lines: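 Reporter transcripts from a transfected RORg-GAL4 chimera in HepG2 cells were quantified 24 h after dosing by RT-PCR, 6-FAM labelling, HpaI digestion and capillary electrophoresis; increases over DMSO baseline were fitted.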
Chain of human RAR-related Orphan Receptor gamma (RORg), RORC (gene 6097) (P51449 whole entry, looked up, the tested form may be a part): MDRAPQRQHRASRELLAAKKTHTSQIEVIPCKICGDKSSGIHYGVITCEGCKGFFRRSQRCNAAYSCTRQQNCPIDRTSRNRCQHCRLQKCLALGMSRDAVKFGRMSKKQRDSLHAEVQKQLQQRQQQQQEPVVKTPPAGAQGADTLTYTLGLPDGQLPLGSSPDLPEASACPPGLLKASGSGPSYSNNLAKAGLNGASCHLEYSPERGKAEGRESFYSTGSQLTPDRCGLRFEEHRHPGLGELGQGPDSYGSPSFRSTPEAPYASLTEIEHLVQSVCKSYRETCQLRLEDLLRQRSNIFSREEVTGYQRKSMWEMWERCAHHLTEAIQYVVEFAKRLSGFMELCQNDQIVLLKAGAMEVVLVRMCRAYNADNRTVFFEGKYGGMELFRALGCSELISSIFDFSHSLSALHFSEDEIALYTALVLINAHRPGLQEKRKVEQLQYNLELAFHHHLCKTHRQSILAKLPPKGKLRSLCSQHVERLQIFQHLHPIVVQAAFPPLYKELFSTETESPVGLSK

Chain of Nuclear receptor subfamily 1 group I member 2 (Homo sapiens) (O75469 whole entry, looked up, the tested form may be a part): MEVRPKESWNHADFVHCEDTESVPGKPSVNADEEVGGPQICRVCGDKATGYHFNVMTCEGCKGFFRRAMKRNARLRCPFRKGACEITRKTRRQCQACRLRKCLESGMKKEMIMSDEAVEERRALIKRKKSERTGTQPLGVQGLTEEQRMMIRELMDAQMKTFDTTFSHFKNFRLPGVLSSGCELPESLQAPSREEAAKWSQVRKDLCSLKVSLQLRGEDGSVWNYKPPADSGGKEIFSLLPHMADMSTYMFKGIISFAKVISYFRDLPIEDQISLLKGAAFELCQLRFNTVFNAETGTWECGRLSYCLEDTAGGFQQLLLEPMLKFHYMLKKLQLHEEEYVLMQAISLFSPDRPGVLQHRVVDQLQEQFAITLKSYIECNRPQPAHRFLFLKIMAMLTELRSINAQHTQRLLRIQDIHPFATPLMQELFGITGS
Chain of E-selectin (Homo sapiens) (P16581 whole entry, looked up): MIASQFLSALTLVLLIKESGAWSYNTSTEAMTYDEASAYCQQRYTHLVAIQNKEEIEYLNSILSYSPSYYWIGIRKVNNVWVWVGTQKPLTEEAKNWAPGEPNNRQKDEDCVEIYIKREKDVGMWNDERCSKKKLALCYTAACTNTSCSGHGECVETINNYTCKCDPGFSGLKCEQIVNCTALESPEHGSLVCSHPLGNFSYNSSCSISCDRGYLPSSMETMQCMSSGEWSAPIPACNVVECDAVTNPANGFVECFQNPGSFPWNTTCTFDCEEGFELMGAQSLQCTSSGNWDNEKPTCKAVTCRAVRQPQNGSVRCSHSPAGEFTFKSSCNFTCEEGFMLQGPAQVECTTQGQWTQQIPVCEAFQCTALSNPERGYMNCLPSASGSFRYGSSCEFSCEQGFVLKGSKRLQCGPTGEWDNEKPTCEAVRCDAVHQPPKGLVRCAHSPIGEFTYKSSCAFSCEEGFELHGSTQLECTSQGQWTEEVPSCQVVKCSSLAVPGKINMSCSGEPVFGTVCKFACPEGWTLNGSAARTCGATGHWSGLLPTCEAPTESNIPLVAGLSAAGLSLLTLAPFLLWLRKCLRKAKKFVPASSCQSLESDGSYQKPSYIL
Chain of Retinoic acid receptor RXR-alpha (Homo sapiens) (P19793 whole entry, looked up, the tested form may be a part): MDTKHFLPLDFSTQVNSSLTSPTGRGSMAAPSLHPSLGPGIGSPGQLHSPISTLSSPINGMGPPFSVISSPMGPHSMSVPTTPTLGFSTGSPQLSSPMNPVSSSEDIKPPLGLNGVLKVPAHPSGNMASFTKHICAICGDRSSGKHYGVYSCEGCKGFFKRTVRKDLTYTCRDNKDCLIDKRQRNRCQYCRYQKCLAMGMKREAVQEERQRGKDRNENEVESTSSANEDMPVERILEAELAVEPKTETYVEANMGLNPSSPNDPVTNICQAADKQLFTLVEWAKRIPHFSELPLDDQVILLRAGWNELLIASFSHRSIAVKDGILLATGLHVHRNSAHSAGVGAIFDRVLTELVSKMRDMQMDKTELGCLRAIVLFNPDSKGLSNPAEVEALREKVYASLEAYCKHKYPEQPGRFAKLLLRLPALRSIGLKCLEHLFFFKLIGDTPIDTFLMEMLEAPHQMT
Chain of human Retinoic Acid Receptor gamma (RARg), RARG (gene 5916) (P13631 whole entry, looked up, the tested form may be a part): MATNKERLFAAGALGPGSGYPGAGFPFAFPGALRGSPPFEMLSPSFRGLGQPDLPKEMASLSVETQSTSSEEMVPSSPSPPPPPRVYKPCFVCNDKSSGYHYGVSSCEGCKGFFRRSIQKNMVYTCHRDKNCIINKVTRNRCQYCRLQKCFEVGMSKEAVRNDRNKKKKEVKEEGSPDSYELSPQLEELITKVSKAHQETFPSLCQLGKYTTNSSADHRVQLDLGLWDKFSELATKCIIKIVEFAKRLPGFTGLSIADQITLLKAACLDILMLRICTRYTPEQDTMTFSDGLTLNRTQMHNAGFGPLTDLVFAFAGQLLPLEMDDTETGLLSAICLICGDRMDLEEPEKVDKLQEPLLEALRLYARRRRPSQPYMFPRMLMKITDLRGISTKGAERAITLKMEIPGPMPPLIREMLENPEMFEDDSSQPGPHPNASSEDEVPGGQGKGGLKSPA
Chain of human RAR-related Orphan Receptor beta (RORb), RORB (gene 6096) (Q92753 whole entry, looked up, the tested form may be a part): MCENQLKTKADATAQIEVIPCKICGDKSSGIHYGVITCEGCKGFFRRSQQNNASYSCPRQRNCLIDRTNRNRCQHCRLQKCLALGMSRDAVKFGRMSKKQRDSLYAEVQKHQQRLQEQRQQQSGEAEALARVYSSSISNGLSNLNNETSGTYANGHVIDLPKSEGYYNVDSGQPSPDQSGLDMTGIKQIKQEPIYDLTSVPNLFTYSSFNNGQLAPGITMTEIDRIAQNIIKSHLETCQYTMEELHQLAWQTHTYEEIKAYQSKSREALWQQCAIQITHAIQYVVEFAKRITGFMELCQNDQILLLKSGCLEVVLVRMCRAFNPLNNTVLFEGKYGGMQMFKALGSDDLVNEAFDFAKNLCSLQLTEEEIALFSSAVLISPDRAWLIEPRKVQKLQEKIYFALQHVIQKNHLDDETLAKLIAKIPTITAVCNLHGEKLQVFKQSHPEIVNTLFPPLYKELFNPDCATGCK

For `Cc1ccccc1OP(=O)(Oc1ccccc1C)Oc1ccccc1C`, the outcome in [1], in assay [3], in [5], in [6], in assay [7] and in [13] was inactive. For the same compound, the call in assay [14] was inactive. For the same compound, the AC50 in assay [2] is 8.31 µM (active); in [4], 0.0985 µM (active); in [8] it was 5.43 µM (active); in [9], 10.7 µM (active); in assay [10] it was 6.27 µM (active); in assay [11] it was 6.21 µM (active). The AC50 in assay [12] was 5.37 µM (active).

Turning to `Cc1ccccc1OP(=O)(Oc1ccccc1)Oc1ccccc1`, the result in assay [1], in assay [5], in assay [7], in assay [13] and in assay [14] was inactive. The AC50 was 20 µM (active) in assay [2]; 3.74 µM (active) in assay [3]; 0.736 µM (active) in assay [4]; 20 µM (active) in [8]; 6.89 µM (active) in assay [9]; 20 µM (active) in [10]. Besides, the AC50 in [11] was 30.4 µM (active); in [12], 20 µM (active).

As for `Cc1cccc(OP(=O)(Oc2cccc(C)c2)Oc2cccc(C)c2)c1`, the outcome in [1], in assay [8], in assay [15], in assay [10], in [11] and in assay [13] was inactive. Also, the result in assay [14] was inactive. Further, the AC50 in [2] was 8.53 µM (active); in assay [3], 13.9 µM (active); in assay [4], 0.521 µM (active); in assay [9], 0.78 µM (active).

On to `OCCCCO`, for which the outcome in assay [1], in [2], in assay [16], in assay [17], in assay [18] and in assay [8] was inactive. For the same compound, the outcome in [9], in [15], in [10], in [11], in assay [12] and in assay [13] was inactive.

As a reminder, the AC50 is the concentration giving half of the maximal activity seen.
